Experimental data from PubChem BioAssay.
This is one part of the list. Activity calls are given as the source filed them. Unless noted, no stated cut-off is given here; in the data, active means inhibition above about 23%; inactive means the rest.

How the values were obtained:
[1] = target: Galanin receptor type 2 (Homo sapiens) (UniProt O43603); test: blockers of human galanin receptor 2 – cell-based, confirmation (AID 866; in the data active means inhibition above about 27%;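 further: cells stimulated with galanin at about its EC80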); conditions: GALR2-expressing cells, antagonist mode, at 4 µM, stronger effect = higher value
Sequence of Galanin receptor type 2 (Homo sapiens) (O43603 whole entry, looked up): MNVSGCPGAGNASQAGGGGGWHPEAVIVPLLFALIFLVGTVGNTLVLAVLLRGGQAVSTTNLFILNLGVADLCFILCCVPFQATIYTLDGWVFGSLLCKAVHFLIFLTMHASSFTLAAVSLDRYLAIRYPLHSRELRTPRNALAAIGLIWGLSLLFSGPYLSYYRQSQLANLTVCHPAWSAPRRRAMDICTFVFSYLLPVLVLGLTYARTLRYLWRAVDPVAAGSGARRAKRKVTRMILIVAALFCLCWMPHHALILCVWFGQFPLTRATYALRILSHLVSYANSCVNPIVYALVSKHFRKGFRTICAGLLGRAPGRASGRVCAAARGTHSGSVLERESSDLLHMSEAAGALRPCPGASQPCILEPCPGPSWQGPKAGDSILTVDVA

[2] = nonspecific BLA reporter inhibition – CHO NFAT-bla cells, FRET readout, counter-screen for GALR2 antagonist project, confirmation (AID 867;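 active means inhibition above the mean inhibition across tested compounds plus 3 SD, cut at about 27% in these data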;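 further: 0% = 500 nM thapsigargin stimulated wells and 100% = unstimulated BSA only wells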); conditions: beta-lactamase FRET, thapsigargin-stimulated, at 4.2 µM, stronger effect = higher value
[3] = system: TLR4-MyD88 interaction (human), BLA complementation; test: disruptors of TLR4 binding to MyD88 – cell-based, HeLa CL3-4, BLA complementation, FRET ratio, confirmation (AID 941;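 active means mean inhibition across three repeat runs above about 25% carried over from the earlier screen, limit read from the data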;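 further: plate controls were DMSO only for no effect and clavulanic acid blocking BLA at full dose for full effect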); conditions: CCF4 FRET ratio, at 8.4 µM, stronger effect = higher value
[4] = BLA reporter interference in HeLa cells – cell-based, full-length BLA, CCF4 FRET ratio, artefact control for TLR4-MyD88 binding inhibitor project, confirmation (AID 1237;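 active means mean inhibition over three repeats above about 26% taken from the earlier screen, limit read from the data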;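 further: HeLa cells stably expressing beta-lactamase reporter as counterscreen for TLR4-MyD88 inhibitors; 0% = DMSO and 100% = clavulanic acid full inhibition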); conditions: at 8.4 µM, stronger effect = higher value
[5] = target: Toll-like receptor 9 (Homo sapiens) (UniProt Q9NR96); test: disruptors of TLR9 binding to MyD88 – cell-based, CHO, BLA complementation, fluorescence, triplicate, confirmation (AID 540250;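 active means mean inhibition across three repeats above about 21% taken from the earlier screen, limit read from the data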;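 further: blue over green emission ratio reports constitutive TLR9 MyD88 association via BLA complementation; 0% = DMSO vehicle wells and 100% = clavulanate BLA inhibitor wells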); conditions: CCF4 FRET ratio, at 4.98 µM, stronger effect = higher value
Sequence of Toll-like receptor 9 (Homo sapiens) (Q9NR96 whole entry, looked up): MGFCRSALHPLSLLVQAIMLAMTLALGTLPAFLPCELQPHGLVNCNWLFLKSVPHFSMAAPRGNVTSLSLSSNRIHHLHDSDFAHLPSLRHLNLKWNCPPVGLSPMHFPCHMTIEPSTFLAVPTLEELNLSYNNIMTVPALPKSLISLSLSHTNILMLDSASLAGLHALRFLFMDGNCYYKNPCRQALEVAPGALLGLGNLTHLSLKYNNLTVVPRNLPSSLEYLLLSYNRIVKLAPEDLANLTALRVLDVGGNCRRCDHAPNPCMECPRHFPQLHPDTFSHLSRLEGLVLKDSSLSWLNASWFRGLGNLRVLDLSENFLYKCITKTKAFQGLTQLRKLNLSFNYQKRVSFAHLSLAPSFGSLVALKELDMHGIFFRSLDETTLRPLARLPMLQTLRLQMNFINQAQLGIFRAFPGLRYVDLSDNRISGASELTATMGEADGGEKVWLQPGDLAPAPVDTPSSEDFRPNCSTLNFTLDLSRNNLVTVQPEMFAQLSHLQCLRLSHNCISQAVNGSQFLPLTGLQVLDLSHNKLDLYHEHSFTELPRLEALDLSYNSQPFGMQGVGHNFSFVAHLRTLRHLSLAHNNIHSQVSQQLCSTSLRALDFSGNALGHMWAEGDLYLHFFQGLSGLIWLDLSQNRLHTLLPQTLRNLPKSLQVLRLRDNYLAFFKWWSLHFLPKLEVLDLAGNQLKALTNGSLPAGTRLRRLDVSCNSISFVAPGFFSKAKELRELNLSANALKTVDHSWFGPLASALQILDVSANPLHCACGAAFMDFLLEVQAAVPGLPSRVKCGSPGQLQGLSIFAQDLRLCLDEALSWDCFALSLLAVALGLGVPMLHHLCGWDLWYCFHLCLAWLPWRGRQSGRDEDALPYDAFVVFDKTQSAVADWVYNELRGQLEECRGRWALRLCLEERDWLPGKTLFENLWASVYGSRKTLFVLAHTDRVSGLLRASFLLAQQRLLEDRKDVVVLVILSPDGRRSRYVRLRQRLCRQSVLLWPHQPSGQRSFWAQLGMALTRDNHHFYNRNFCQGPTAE

[6] = BLA reporter readout interference – cell-based, fluorescence, artefact control for TLR9-MyD88 binding inhibitor project (AID 540251;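 active means mean inhibition above a 50% cutoff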;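 further: counterscreen of TLR9-MyD88 hits on CMV-driven BLA in CHO-K1 cells; 0% = DMSO alone and 100% = clavulanate blocking BLA; higher means less blue over green ratio so more BLA blockade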); conditions: CHO-BLA cells, CCF4 FRET ratio, at 4.98 µM, stronger effect = higher value
[7] = CHO cell viability loss – luminescence, single concentration, cytotoxicity control for TLR9-MyD88 binding inhibitor project (AID 588336; in the data active means inhibition above about 11%); conditions: TLR9-MyD88 CHO cells cytotoxicity, at 4.98 µM, stronger effect = higher value
[8] = target: Receptor-interacting serine/threonine-protein kinase 2 (Homo sapiens) (UniProt O43353); test: inhibitors of RIPK2 association with NOD2 – fluorescence, CHO cells, BLA complementation, triplicate, confirmation (AID 624370;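 active means mean inhibition across replicates above a set limit taken from the earlier primary screen, cut at about 21% in these data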;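 further: 0% = DMSO-only wells and the high end = clavulanate BLA-blocked wells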); conditions: CCF4 FRET, at 4.98 µM, stronger effect = higher value
Sequence of Receptor-interacting serine/threonine-protein kinase 2 (Homo sapiens) (O43353 whole entry, looked up): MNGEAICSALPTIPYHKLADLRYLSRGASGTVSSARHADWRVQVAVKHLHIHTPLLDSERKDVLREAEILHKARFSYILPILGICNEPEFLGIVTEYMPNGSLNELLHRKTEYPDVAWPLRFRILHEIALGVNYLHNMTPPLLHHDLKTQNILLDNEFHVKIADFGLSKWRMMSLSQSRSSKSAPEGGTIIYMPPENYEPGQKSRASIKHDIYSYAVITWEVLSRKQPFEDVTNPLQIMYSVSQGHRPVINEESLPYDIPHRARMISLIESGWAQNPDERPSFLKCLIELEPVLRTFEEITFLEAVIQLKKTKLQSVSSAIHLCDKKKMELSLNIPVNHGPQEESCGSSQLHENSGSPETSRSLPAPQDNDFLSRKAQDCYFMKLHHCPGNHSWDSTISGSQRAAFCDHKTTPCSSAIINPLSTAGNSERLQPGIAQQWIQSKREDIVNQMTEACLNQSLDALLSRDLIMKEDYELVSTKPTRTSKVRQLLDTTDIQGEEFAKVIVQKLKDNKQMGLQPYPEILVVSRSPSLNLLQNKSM

[9] = BLA reporter readout interference – cell-based, CHO-K1 CMV-bla, CCF4 FRET, fluorescence, artefact control for NOD2-RIPK2 interaction inhibitor project, confirmation (AID 624371;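 active means mean inhibition above the low-control mean inhibition plus three low-control SD, cut at about 11% in these data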;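 further: 0% = DMSO only wells and 100% = clavulanate high control wells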); conditions: CCF4 FRET ratio, counterscreen, at 4.98 µM, stronger effect = higher value
[10] = target: (Lyso)-N-acylphosphatidylethanolamine lipase (Mus musculus) (UniProt Q8VD66); test: mouse ABHD4 hydrolase blockers, triplicate – biochemical, fluorescence polarization, confirmation (AID 720658;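 active means mean inhibition across replicates above the hit cutoff set in the primary screen, cut at about 30% in these data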;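 further: 0% = wild-type ABHD4 with DMSO and 100% = catalytically dead S159A mutant with DMSO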); conditions: purified mABHD4, FP-Rh probe fluorescence polarization; at 8.92 µM; stronger effect = higher value
Sequence of (Lyso)-N-acylphosphatidylethanolamine lipase (Mus musculus) (Q8VD66 whole entry, looked up): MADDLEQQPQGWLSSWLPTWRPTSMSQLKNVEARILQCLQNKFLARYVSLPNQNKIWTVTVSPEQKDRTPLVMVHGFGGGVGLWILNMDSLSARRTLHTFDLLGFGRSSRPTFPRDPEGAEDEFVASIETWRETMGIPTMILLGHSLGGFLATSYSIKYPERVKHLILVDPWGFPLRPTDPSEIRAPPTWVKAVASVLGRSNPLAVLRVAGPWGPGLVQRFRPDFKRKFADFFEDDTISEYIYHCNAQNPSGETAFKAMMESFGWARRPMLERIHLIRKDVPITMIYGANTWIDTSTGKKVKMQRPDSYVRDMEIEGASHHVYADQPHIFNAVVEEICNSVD

[11] = system: HIV-1 integrase (multimerization); test: stimulation of HIV-1 integrase oligomerization – biochemical, TR-FRET, counter-screen for LEDGF/p75 integration inhibitor project (AID 1053131; in the data active means activation above about 8.9%); conditions: TR-FRET HIV-1 integrase multimerization, at 7.7 µM, stronger effect = higher value
[12] = compounds disturbing TR-FRET signal readout – biochemical, HIV-1 IN multimerization, artefact control for LEDGF/p75-dependent integration inhibitor project, confirmation (AID 1053135;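 active means inhibition above the mean over all tested compounds plus 3 SD, which no compound reached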;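 further: 0% = integrase with antibodies and DMSO and 100% = antibodies without integrase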); conditions: TR-FRET optical interference counterscreen, at 7.7 µM, stronger effect = higher value
[13] = system: HIV-1 integrase / human LEDGF/p75 complex; test: blockers of LEDGF/p75-dependent integrase activity – biochemical, TR-FRET, confirmation (AID 1053136; in the data active means inhibition above about 14%); conditions: TR-FRET LEDGF/p75-dependent HIV-1 integration, at 3.7 µM, stronger effect = higher value
[14] = potentiators of IFN-gamma STAT1 reporter activity – cell-based, HTS, luciferase reporter, confirmation (AID 1262;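 active means activation above a set limit carried over from the earlier primary STAT1 screen, cut at about 140% in these data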;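 further: simple ratio to median IFN-gamma plus DMSO wells so 0% means no light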); conditions: NIH 3T3 STAT1-luciferase reporter, IFN-gamma potentiation, luminescence; at 5.7 µM; stronger effect = higher value; 100% = IFN-gamma EC80 alone, no compound
[15] = enhancement of NF-kB transcriptional signalling – cell-based, HEK293T, luciferase luminescence, TNF-alpha, counter-screen for STAT1 activator project (AID 1306;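 active means activation above the mean of solvent-only control wells plus 3 SD, set per campaign, cut at about 130% in these data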;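 further: TNF-alpha given at a submaximal dose yielding about 80% of full reporter signal; values are well signal over median control so 100% means no change and 0% no light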); conditions: HEK293T NF-kB luciferase reporter, TNF-alpha stimulated, at 5.7 µM, stronger effect = higher value, 100% = TNF-alpha with vehicle only
[16] = target: Signal transducer and activator of transcription 3 (Homo sapiens) (UniProt P40763); test: enhancers of IL-6 STAT3 transcription – U3A cells, luciferase, luminescence, counter-screen for STAT1 activator project, confirmation (AID 1316;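 active means activation above the solvent-only control well mean plus 3 SD, set per plate batch, cut at about 110% in these data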;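 further: 0% = no luminescence and 100% = median IL-6 plus DMSO wells; higher means more STAT3 reporter activation so hits are non-selective activators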); conditions: U3A cells STAT3-luciferase reporter, IL-6, luminescence; at 5.7 µM; stronger effect = higher value; 100 = IL-6 alone, no compound effect; cells lack STAT1
[17] = reduced OD of T4-infected AddAB+ E. coli – absorbance, E. coli V3065, T4 phage, triplicate, AddAB inhibitor project, confirmation (AID 488942;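 active means mean inhibition above a set limit taken from the earlier primary screen, cut at about 13% in these data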;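 further: higher means less bacterial growth since AddAB block lets phage replicate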); conditions: E. coli V3065 expressing H. pylori AddAB, at 11.9 µM, stronger effect = higher value, T4 phage with gene 2 nonsense mutations
[18] = reduced OD of phage-infected RecBCD+ V66 E. coli – absorbance, mutant T4 phage, counter-screen for AddAB inhibitor project (AID 488955;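 active means mean inhibition above the mean of solvent-only control wells plus 3 SD, cut at about 4% in these data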;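 further: optical density read after an 18 h incubation at 37 °C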); conditions: OD growth, at 11.9 µM, stronger effect = higher value
[19] = bacterial growth inhibitors – absorbance, counter-screen for AddAB inhibitor project, confirmation (AID 488956; in the data active means inhibition above about 25%); conditions: bacterial viability, absorbance (AddAB counterscreen); at 11.9 µM; stronger effect = higher value
[20] = reduced OD of V66 E. coli with T4 gene 2 phage – absorbance, RecBCD inhibitor project, confirmation (AID 651982;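 active means mean inhibition over triplicates exceeding the hit threshold derived in the original primary screen, cut at about 11% in these data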); conditions: E. coli V66 + T4 2- phage, growth OD; at 11.9 µM; stronger effect = higher value
[21] = bacterial growth inhibition – absorbance, high throughput, counter-screen for RecBCD inhibitor project (AID 651983; in the data active means inhibition above about 20%;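 further: E. coli strain V66 grown with compound alone and no phage infection; 0% = bacteria with DMSO vehicle only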); conditions: E. coli viability, absorbance (OD) growth; at 11.9 µM; stronger effect = higher value
[22] = reduced optical density, T4-challenged addAB+ bacteria – absorbance, E. coli V3065, T4 phage, counter-screen for RecBCD inhibitor project, confirmation (AID 651984;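 active means mean inhibition above the solvent-only control wells' mean plus 3 SD, cut at about 22% in these data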;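 further: higher means less bacterial growth from phage killing when AddAB is blocked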); conditions: E. coli expressing H. pylori AddAB + T4 phage, OD growth; at 11.9 µM; stronger effect = higher value; gene 2 mutant T4, recBCD-deleted host
[23] = BSA probe fluorescence interference – biochemical, TAMRA-labeled BSA, counter-screen for TCR-CD3 interaction inhibitor project (AID 652035); conditions: TAMRA-labeled BSA probe fluorescence counterscreen; at 9.4 µM; stronger effect = higher value;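 further: 0% = buffer low control and 100% = reference high control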
[24] = system: T-cell receptor (TCR)-CD3 interaction, human; test: blockers of TCR binding to CD3 – biochemical, fluorescence, TAMRA-labeled TCR probe, confirmation (AID 652036; in the data active means inhibition above about 19%); conditions: TAMRA-labeled TCR probe fluorescence binding assay; at 9.4 µM; stronger effect = higher value
[25] = blockers of IL-6 STAT3 signaling – U3A cells, luciferase, luminescence, confirmation (AID 1265;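 active means inhibition above the hit cutoff computed for the primary STAT3 screen, cut at about 44% in these data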;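 further: 0% = IL-6 plus DMSO and 100% = IL-6 plus nifuroxazide control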); conditions: IL-6 STAT3 luciferase reporter, at 5.7 µM, stronger effect = higher value, cell line lacks STAT1
[26] = inhibition of TNF-alpha-driven NF-kB transcription – cell-based, HEK293T, luciferase, TNF-alpha stimulus, counter-screen for STAT3 inhibitor project, confirmation (AID 1308;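 active means inhibition above the mean of solvent-only control wells plus 3 SD, cutoff set per campaign, cut at about 13% in these data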;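 further: 0% = TNF-alpha with DMSO and 100% = TNF-alpha with MG high control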); conditions: HEK293T NF-kB luciferase reporter, TNF-alpha induced; at 5.7 µM; stronger effect = higher value
[27] = inhibition of STAT1-driven transcription – cell-based, NIH 3T3, luciferase luminescence, IFN-gamma, counter-screen for STAT3 inhibitor project, confirmation (AID 1317;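 active means inhibition above the mean plus 3 SD of solvent-only control wells, limit set per screening run, cut at about 16% in these data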;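 further: 0% = DMSO with IFN-gamma and 100% = nifuroxazide control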); conditions: NIH 3T3 STAT1-luciferase reporter, IFN-gamma induced, at 5.7 µM, stronger effect = higher value
[28] = suppression of KLF5 promoter-driven luciferase – DLD-1 cells, luminescence, confirmation (AID 1834;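 active means inhibition above a set limit taken from the earlier primary screen, cut at about 63% in these data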;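 further: 0% = DMSO wells and 100% = LY294002 at 200 µM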); conditions: DLD-1 KLF5 promoter firefly luciferase reporter, at 4 µM, stronger effect = higher value
[29] = IEC-6 intestinal cell killing – luminescence, triplicate, cytotoxicity control for KLF5 inhibitor project (AID 1905); conditions: IEC-6 rat intestinal cells, viability luminescence; at 4 µM; stronger effect = higher value;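 further: cells exposed to compounds for 48 hours before viability read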
[30] = target: Nuclear receptor coactivator 3 (Homo sapiens) (UniProt Q9Y6Q9); test: NCOA3 GAL4-fusion reporter inhibition – cell-based, luminescence, quadruplicate, confirmation (AID 588792;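 active means mean inhibition over 43.08%, the solvent-only control mean plus 3 SD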;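 further: 0% = DMSO treated cells and 100% = gossypol at 36 µM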); conditions: HEK293 GAL4-SRC3 luciferase reporter, at 3.6 µM, stronger effect = higher value
[31] = system: transactivating tegument protein VP16 (Human herpesvirus 1), Gal4-VP16 luciferase reporter; test: repression of VP16-driven luciferase reporter – cell-based, luminescence, high throughput, counter-screen for SRC3 inhibitor project (AID 588794; in the data active means inhibition above about 30%); conditions: mammalian cells, at 3.6 µM, stronger effect = higher value
[32] = target: Nuclear receptor coactivator 1 (Homo sapiens) (UniProt Q15788); test: NCOA1 GAL4-fusion reporter inhibition – cell-based, luminescence, quadruplicate, confirmation (AID 588820;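 active means mean inhibition above 46.68%, the untreated control wells mean plus 3 SD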;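 further: 0% = DMSO wells and 100% = gossypol 36 µM treated wells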); conditions: HEK293 GAL4-SRC1 luciferase reporter, at 3.6 µM, stronger effect = higher value
Sequence of Nuclear receptor coactivator 1 (Homo sapiens) (Q15788 whole entry, looked up, the tested form may be a part): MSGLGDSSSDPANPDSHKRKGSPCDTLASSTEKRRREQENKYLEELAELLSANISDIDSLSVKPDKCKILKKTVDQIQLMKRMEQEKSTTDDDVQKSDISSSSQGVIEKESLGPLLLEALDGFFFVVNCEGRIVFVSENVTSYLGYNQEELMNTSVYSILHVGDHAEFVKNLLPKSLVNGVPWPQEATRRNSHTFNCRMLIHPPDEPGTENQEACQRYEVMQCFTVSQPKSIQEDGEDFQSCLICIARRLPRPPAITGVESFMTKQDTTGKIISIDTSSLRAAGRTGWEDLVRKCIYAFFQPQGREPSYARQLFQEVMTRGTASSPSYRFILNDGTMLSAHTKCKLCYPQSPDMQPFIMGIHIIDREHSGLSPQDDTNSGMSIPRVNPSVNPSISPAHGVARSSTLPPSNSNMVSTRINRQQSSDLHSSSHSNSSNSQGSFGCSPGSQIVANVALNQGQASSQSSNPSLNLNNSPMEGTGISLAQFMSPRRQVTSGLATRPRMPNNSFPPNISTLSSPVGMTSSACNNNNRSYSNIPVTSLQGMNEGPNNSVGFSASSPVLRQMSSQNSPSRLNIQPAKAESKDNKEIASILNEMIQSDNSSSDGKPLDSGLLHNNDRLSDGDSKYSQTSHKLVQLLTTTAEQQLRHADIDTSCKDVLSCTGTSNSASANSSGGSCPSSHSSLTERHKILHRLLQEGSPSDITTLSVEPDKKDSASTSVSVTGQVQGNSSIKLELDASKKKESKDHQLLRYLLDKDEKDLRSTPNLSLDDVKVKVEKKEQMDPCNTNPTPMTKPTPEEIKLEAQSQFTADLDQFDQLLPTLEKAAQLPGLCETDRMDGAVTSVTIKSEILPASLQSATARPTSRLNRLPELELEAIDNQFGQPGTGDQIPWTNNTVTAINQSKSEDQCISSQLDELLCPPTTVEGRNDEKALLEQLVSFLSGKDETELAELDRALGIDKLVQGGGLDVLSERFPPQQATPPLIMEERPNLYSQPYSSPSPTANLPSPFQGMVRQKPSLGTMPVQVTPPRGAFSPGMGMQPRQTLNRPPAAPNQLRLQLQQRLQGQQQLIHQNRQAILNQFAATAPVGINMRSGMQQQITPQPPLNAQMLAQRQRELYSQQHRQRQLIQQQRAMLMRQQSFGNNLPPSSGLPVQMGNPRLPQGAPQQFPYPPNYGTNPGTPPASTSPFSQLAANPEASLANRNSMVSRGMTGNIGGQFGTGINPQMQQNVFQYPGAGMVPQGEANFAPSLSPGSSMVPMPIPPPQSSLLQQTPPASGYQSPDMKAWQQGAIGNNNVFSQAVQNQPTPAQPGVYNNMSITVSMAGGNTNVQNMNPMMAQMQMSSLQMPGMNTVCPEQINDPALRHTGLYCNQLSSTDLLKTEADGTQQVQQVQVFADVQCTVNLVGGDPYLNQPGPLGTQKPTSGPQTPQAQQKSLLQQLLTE

[33] = repression of VP16-driven luciferase reporter – cell-based, luminescence, high throughput, counter-screen for SRC1 inhibitor project (AID 588824; in the data active means inhibition above about 25%); conditions: cell-based VP16 transactivation luciferase luminescence; at 3.6 µM; stronger effect = higher value
[34] = target: Photoreceptor-specific nuclear receptor (Homo sapiens) (UniProt Q9Y5X4); test: retest of NR2E3-NCOR disrupting agonists – cell-based, luminescence, CHO-S two-hybrid, confirmation (AID 624378;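 active means average inhibition above a cutoff equal to the mean inhibition of all tested compounds plus one SD, cut at about 70% in these data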;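 further: 0% = DMSO in NR2E3 cells and 100% = DMSO in cells lacking NR2E3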); conditions: CHO-S mammalian two-hybrid NR2E3-NCOR, luciferase luminescence; at 3.98 µM; stronger effect = higher value
[35] = nonselective effects on VP16 transactivation – cell-based, luminescence, CHO-S, high throughput, counter-screen for NR2E3 agonist project, confirmation (AID 624379;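 active means mean inhibition above a cutoff equal to the average over all tested compounds plus one standard deviation, cut at about 70% in these data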;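 further: 0% = DMSO with VP16-transfected cells and 100% = DMSO with cells lacking VP16; higher means less reporter light so more repression of VP16 activity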); conditions: CHO-S GAL4-VP16 luciferase reporter, at 3.98 µM, stronger effect = higher value
[36] = StAR promoter reporter inhibitors, counter-screen for LRH-1 inverse agonist project, cell-based, luminescence, high throughput (AID 651611; in the data active means inhibition above about 28%); conditions: StAR promoter luciferase reporter counterscreen, at 3.6 µM, stronger effect = higher value
[37] = target: Nuclear receptor subfamily 5 group A member 2 (Homo sapiens) (UniProt O00482); test: NR5A2 activity suppression in reporter cells – cell-based, luminescence, confirmation (AID 651613; in the data active means inhibition above about 42%;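 further: HEK293T cells co-transfected with LRH-1 and StAR promoter luciferase reporter; 0% = vehicle wells and 100% = parental cells lacking receptor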); conditions: cell-based LRH-1 luciferase reporter, inverse agonism; at 3.6 µM; stronger effect = higher value
Sequence of Nuclear receptor subfamily 5 group A member 2 (Homo sapiens) (O00482 whole entry, looked up): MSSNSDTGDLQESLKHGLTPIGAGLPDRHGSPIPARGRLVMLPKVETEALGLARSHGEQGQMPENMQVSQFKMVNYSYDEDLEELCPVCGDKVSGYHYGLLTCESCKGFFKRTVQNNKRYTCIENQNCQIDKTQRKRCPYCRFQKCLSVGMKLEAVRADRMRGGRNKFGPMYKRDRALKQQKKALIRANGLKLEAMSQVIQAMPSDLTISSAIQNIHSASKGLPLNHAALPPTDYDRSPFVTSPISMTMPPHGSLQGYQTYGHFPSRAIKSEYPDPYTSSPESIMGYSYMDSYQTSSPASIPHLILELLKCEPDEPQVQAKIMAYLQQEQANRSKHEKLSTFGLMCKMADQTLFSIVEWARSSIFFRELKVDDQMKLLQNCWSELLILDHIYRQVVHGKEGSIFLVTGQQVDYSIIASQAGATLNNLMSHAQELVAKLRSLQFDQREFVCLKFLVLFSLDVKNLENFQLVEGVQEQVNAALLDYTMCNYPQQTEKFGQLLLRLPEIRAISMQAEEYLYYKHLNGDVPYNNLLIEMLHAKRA

[38] = target: Steroidogenic factor 1 (Homo sapiens) (UniProt Q13285); test: inverse agonism at SF1 nuclear receptor – cell-based, luminescence, high throughput, counter-screen for LRH-1 inverse agonist project (AID 651614; in the data active means inhibition above about 44%;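 further: cells cotransfected with StAR promoter reporter and SF1 expression vector; 0% = vehicle on cells with receptor and 100% = vehicle on cells lacking receptor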); conditions: cell-based SF1 luciferase reporter, at 3.6 µM, stronger effect = higher value
[39] = compounds suppressing VP16-driven luciferase signal – cell-based, luminescence, high throughput, counter-screen for LRH-1 inverse agonist project (AID 651615; in the data active means inhibition above about 33%); conditions: Gal4-VP16 luciferase reporter cells, at 3.6 µM, stronger effect = higher value
[40] = VP16-driven transactivation reporter suppression – cell-based, luminescence, HEK293, counter-screen for COUP-TFII antagonist project (AID 687007; in the data active means inhibition above about 13%); conditions: HEK293 Gal4-VP16 luciferase reporter, at 8.5 µM, stronger effect = higher value
[41] = target: COUP transcription factor 2 (Homo sapiens) (UniProt P24468); test: retest of COUP-TFII reporter suppressors – cell-based, luciferase reporter, HEK293, triplicate, confirmation (AID 687008;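 active means mean inhibition over three repeats above a set limit taken from the earlier primary screen, cut at about 38% in these data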;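 further: 100% = cells given the luciferase reporter alone without the COUP-TF2 vector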); conditions: HEK293 NGFI-A luciferase reporter, luminescence; at 8.5 µM; stronger effect = higher value
Sequence of COUP transcription factor 2 (Homo sapiens) (P24468 whole entry, looked up): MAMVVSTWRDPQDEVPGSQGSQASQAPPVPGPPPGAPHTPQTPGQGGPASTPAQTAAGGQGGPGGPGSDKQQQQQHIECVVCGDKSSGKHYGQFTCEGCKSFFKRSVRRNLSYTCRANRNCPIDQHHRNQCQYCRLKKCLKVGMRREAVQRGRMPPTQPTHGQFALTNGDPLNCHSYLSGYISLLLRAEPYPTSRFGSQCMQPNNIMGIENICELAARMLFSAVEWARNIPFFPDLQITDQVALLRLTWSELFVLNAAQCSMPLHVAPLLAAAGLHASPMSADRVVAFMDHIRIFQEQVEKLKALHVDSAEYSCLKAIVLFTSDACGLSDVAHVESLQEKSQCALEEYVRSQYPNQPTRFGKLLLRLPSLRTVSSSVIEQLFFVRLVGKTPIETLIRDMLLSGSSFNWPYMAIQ

COc1ccccc1N1N=C(c2cccs2)CC1c1ccccc1 (stereo not given)
active: inhibition [1] 27.9% | inhibition [2] 39.8% | inhibition [3] 36% | inhibition [4] 70% | inhibition [5] 32.9% | inhibition [8] 51.8% | inhibition [9] 65.6%
inactive: inhibition [6] 43.5% | inhibition [7] 2.88%

Cc1ccc(S(=O)(=O)/N=C2\C=C(NS(=O)(=O)c3ccc(C)cc3)C(=O)c3ccccc32)cc1
active: inhibition [10] 60.6%
inactive: activation [11] -1.1% | inhibition [12] 5.59% | inhibition [13] 12%

COc1ccc(/C=N/Nc2nc3ccccc3c(=O)[nH]2)cc1
inactive: activation (% of control) [15] 119% | activation (% of control) [16] 102%
active: activation (% of control) [14] 169%

Cc1[nH]n(-c2ccccc2)c(=O)c1/C=N/NC(=O)c1ccoc1C
inactive: activation (% of control) [14] 120% | activation (% of control) [15] 117% | activation (% of control) [16] 108%

C=CC1=C(C(=O)O)N2C(=O)[C@@H](NC(=O)/C(=N/OCC(=O)O)c3csc(N)n3)[C@H]2SC1
inactive: inhibition [23] 6.41% | inhibition [12] -213%
active: inhibition [17] 102% | inhibition [18] 100% | inhibition [19] 101% | inhibition [20] 100% | inhibition [21] 101% | inhibition [22] 101% | inhibition [24] 20% | activation [11] 42.3% | inhibition [13] 90.4%

COc1ccccc1-c1cc(C(=O)N2CCCCC2)no1
active: activation (% of control) [14] 204% | activation (% of control) [15] 137% | activation (% of control) [16] 116%

CCCCCCCCn1c2c(c(=N)c3c1CCC3)CCCC2
inactive: inhibition [3] 23.3%
active: inhibition [4] 27.8% | inhibition [25] 86.6% | inhibition [26] 43.9% | inhibition [27] 28.9% | inhibition [28] 115% | inhibition [29] 23.5% | inhibition [30] 85.1% | inhibition [31] 87.4% | inhibition [32] 66.6% | inhibition [33] 87.6% | inhibition [34] 99.3% | inhibition [35] 91.4% | inhibition [36] 78.1% | inhibition [37] 110% | inhibition [38] 96.5% | inhibition [39] 96.8% | inhibition [40] 32.1% | inhibition [41] 87.4%

O=C(NNC(=O)c1ccccc1O)c1ccccc1O
inactive: inhibition [23] 2.97% | activation [11] 0.99% | inhibition [12] -4.93%
active: inhibition [20] 25.8% | inhibition [21] 26.4% | inhibition [22] 38.9% | inhibition [24] 37.8% | inhibition [13] 62.9%
